Results on 38 molecules are retold here after the supplement of paper PMC4894684.

Molecules are shown by their SMILES. Where a name gives a salt, the structure may show the parent alone. ± gives the standard deviation of the averaged measurements. Some results are limits rather than exact numbers.

This test deals with Toxoplasma gondii RH (in HFF). Briefly: parasite growth relative to the screen mean (all compounds = 100%); higher = less inhibition of parasite growth. To be noted: 5 µM; 72 h; oxygen 21 %. In outline: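 Growth values are relative to the mean of the whole screen and averaged over duplicate screens, with all compounds together set to 100%. Parasites (RH β-Gal–GFP Toxoplasma, MOI 1:5) were added within 2 h of pinning compounds at 5 µM final onto confluent human foreskin fibroblasts and grown 72 h at 21% O2. Parasite number came from CPRG β-Gal readings against in-plate standard curves.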
Turning to `Nc1nc(NCC2CCC(CNS(=O)(=O)c3cccc4ccccc34)CC2)nc2ccccc12` (stereo not drawn), the parasite growth is below 0%.

For `CCOC(=O)[C@H](CCc1ccccc1)N[C@H]1CCc2ccccc2N(CC(=O)O)C1=O` [Benazepril hydrochloride], the parasite growth came out at 140 ± 36%. Under `CC[C@@H]1Cn2c(c3nc(-c4ccccc4)nc-3n(C)c2=O)N1` stands 96.8 ± 13%; under `CN1CCC[C@@H]1Cc1c[nH]c2ccc(CCS(=O)(=O)c3ccccc3)cc12` [Eletriptan hydrobromide], 126 ± 18%. Under `c1ccc(C(NCCNC(c2ccccc2)c2ccccc2)c2ccccc2)cc1` [AMN 082 dihydrochloride] stands 35.1 ± 15%; under `NC[C@@H]1O[C@H](C23CC4CC(CC(C4)C2)C3)Cc2c1ccc(O)c2O`, 89.5 ± 18%; under `CCC(C)(C)C(=O)O[C@H]1C[C@@H](C)C=C2C=C[C@H](C)[C@H](CC[C@@H]3C[C@@H](O)CC(=O)O3)[C@H]21` [Simvastatin], 110 ± 18%. To `CCN1CCC[C@H]1CNC(=O)c1c(OC)ccc(Br)c1OC` [Remoxipride hydrochloride] belongs 113 ± 3.8%; to `O=C(O)c1cc(=O)c2c(Cl)cc(Cl)cc2[nH]1` [5,7-Dichlorokynurenic acid], 136 ± 26%. The molecule `CCN1CCC[C@H]1CNC(=O)c1cc(S(N)(=O)=O)ccc1OC` [(S)-(-)-Sulpiride] registered a parasite growth of 93.2 ± 3.8%. To `NCCNC(=O)c1ccc(Cl)cn1` [Lazabemide hydrochloride] belongs 109 ± 28%; to `c1cc(CN2CCCCC2)cc(OCCCNc2nc3ccccc3s2)c1` [Zolantidine dimaleate], 112 ± 4.6%; to `COc1cc(C(=O)OCCCN2CCCN(CCCOC(=O)c3cc(OC)c(OC)c(OC)c3)CC2)cc(OC)c1OC` [Dilazep dihydrochloride], 54.3 ± 11%. `CCOc1cc(CC(=O)N[C@@H](CC(C)C)c2ccccc2N2CCCCC2)ccc1C(=O)O` [Repaglinide] came in with a parasite growth of 150 ± 13%. For `CCC1(c2ccccc2)C(=O)NCNC1=O` [Primidone], the parasite growth is 113 ± 18%. In turn, `N[C@@H](C(=O)O)c1ccc(C(=O)O)c(C(=O)O)c1` yielded a parasite growth of 117 ± 7.7%.

With `CCCCCCCC/C=C\CCCCCCCC(N)=O` [Oleamide], the parasite growth was found to be 74.8 ± 12%. The molecule `CCCCOc1cc(CC2CNC(=O)N2)ccc1OC` (stereo not drawn) displayed a parasite growth of 156 ± 27%.

With `CC#CCOC(=O)C1=CCCN(C)C1` [Arecaidine but-2-ynyl ester tosylate], the parasite growth stood at 144 ± 12%. Molecule `CC[C@H](CO)Nc1nc(Nc2cccc(-c3ccccn3)c2)c2ncn(C(C)C)c2n1` [(R)-DRF053 dihydrochloride] displayed a parasite growth of 32.4 ± 16%.

`COc1ccccc1N1CCN(CCN2C(=O)CC3(CCCC3)CC2=O)CC1` [BMY 7378 dihydrochloride] yielded a parasite growth of 81.06 ± 0.29%. `CC(C)NCC(O)c1ccc(O)c(O)c1` (stereo not drawn) [Isoproterenol hydrochloride] returned a parasite growth of 172 ± 14%. To `O=C(O)c1ccccc1Nc1cccc(OCc2ccc3ccccc3n2)c1` [SR 2640 hydrochloride] belongs 135 ± 9.3%; to `N#C/C(=C\c1ccc(O)c(O)c1)C(=O)Nc1ccccc1`, 141 ± 23%; to `CC(O)(C(=O)Nc1ccc(S(=O)(=O)c2ccccc2)cc1)C(F)(F)F` (stereo not drawn), 59.3 ± 19%.

As for `O=C(O)C1(C(=O)O)CCC1.[NH2-].[NH2-].[Pt+2]` [Carboplatin], the parasite growth came to 136 ± 19%. To `Cn1cc(C2=C(c3ccc(Cl)cc3Cl)C(=O)NC2=O)c2ccccc21` belongs 136 ± 4.2%; to `Clc1ccc(CCCOCCCN2CCCCC2)cc1`, 45.7 ± 21%; to `CC(C)n1nnc2cc(C(=O)O)ccc21`, 81.9 ± 22%. As to `O=C(/C=C/c1ccccc1)NC(NC(=S)Nc1cccc2cccnc12)C(Cl)(Cl)Cl` (stereo not drawn) [Salubrinal], the parasite growth came to 86.2 ± 17%. Under `NC(=O)c1ccc(-c2nc(-c3ccccn3)c(-c3ccc4c(c3)OCO4)[nH]2)cc1` stands 36.2 ± 32%; under `COc1ccc2[nH]cc(CCNC(C)=O)c2c1` [Melatonin], 84.8 ± 3.7%. Under `CC(C)NC[C@@H](O)COc1cccc2ccccc12` [(R)-(+)-Propranolol hydrochloride] stands 87.15 ± 0.86%; under `[O-][S+](c1ccccc1)c1ccc2nnnn2n1` (stereo not drawn), 111.89 ± 0.016%; under `CO[C@@H]1[C@H](O)[C@@H](CO)O[C@H]1n1cnc2c(NC3CCCCC3)ncnc21`, 103 ± 24%. Under `CNCCC(Oc1ccccc1OC)c1ccccc1` (stereo not drawn) [Nisoxetine hydrochloride] stands 67 ± 20%. Consider `C=CCNC(=O)c1cc([N+](=O)[O-])cc2c(=O)[nH]c(Nc3ccc(Cl)c(Cl)c3)nc12`, for which the parasite growth is 89.6 ± 4.6%. To `CCc1cc2c(c(CC)n1)CCC(=O)N2Cc1ccc(-c2ccccc2-c2nn[nH]n2)cc1` [ZD 7155 hydrochloride] belongs 91.1 ± 57%.
